# Compound activity deposited in PubChem by several laboratories.
# tim10-1 inh = inhibits growth of tim10-1 mutant yeast. S. cerevisiae tim10-1 ts strain growth, BacTiter-Glo, 24 h. inhibition, % at 20 µM. hit rate 2.2% among 330,000. AID 463190;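 active = inhibition of at least 40%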;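 note: mutant grown at 25 °C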
# EBI2 antag = antagonists of human EBI2 receptor. EBI2 beta-arrestin recruitment, luminescence, 7a,25-OHC stimulated. inhibition, % at 5 µM. hit rate 0.81% among 360,000; in the data active = inhibition above about 38%;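 note: enzyme fragment complementation signal reports receptor beta-arrestin coupling in cells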
# Target sequence (P32249 whole entry, looked up, the tested form may be a part): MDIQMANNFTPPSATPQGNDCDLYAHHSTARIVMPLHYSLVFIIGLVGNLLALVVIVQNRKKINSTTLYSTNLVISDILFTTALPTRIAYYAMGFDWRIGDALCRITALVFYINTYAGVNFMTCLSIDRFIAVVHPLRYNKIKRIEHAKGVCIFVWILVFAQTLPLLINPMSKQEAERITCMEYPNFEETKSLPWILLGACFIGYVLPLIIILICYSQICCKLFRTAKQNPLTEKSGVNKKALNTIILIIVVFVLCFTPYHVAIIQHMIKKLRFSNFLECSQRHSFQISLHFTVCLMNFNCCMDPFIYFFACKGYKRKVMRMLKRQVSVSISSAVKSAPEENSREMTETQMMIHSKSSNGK
# PfHsp90 set2 = growth inhibition of yeast expressing Plasmodium Hsp90. S. cerevisiae expressing PfHsp90, BacTiter-Glo ATP, 48 h; yeast lacking PDR1 and PDR3 efflux regulators. inhibition, % at 9.4 µM. hit rate 0.32% among 310,000. AID 504621;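 active = every replicate shows inhibition above about 80%, whatever the replicate mean, limit read from the data; inconclusive = mean inhibition reaches the set limit but some replicate falls short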
# TIM10 inh = TIM10 yeast growth inhibition | S. cerevisiae TIM10 strain growth, BacTiter-Glo luminescence, 24 h | hit rate 1.4% among 330,000 | inhibition, % at 10 µM;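 active = inhibition of 40% or more at the single tested concentration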;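 note: wild-type TIM10 isogenic control strain grown at permissive 25 °C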
# SKKanGAS inh = blocks kanamycin growth of S. pyogenes SKKanGAS strain; BacTiter-Glo, 6 h; inhibition, % at 7.5 µM; hit rate 1.3% among 300,000;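 active = mean replicate score, as percent of positive control median, at least 50; inconclusive = mean below 50 but one replicate at or above 50; inactive = mean and every replicate below 50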;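 note: strain carries kanamycin resistance gene driven by streptokinase promoter and grows in 40 µg/ml kanamycin; loss of luminescence reflects streptokinase promoter inhibition or plain growth inhibition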
# tim23-1 inh = inhibits growth of tim23-1 mutant yeast; hit rate 1.3% among 330,000; S. cerevisiae tim23-1 growth, BacTiter-Glo luminescence, 24 h; AID 463212; inhibition, % at 20 µM;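 active = growth inhibition of the mutant yeast at or above 50%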;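 note: temperature-sensitive mutant grown at 25 °C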
# tim10-1 conf = confirmation of tim10-1 mutant yeast growth inhibitors. AID 463213. S. cerevisiae tim10-1 ts strain growth, BacTiter-Glo, 24 h. hit rate 56% among 7,400. shares compounds with tim10-1 inh. inhibition, % at 20 µM;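 active = inhibition of yeast growth at or above a set limit in either of two repeat tests at 20 µM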;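 note: tim10-1 mutant grown at permissive 25 °C to find synthetic lethal compounds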
# TIM10 conf = confirmation of TIM10 yeast growth inhibitors; shares compounds with TIM10 inh; S. cerevisiae tim10 strain growth, BacTiter-Glo luminescence, 24 h; inhibition, % at 10 µM; hit rate 63% among 4,600;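 active = inhibition of yeast growth at or above a set limit in either of two replicates at 10 µM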; note: this counterscreen used the strain with wild-type TIM10
# tim23-1 confirm = tim23-1 yeast growth inhibition, confirmed. shares compounds with tim23-1 inh. S. cerevisiae tim23-1 growth, BacTiter-Glo luminescence, 24 h. inhibition, % at 20 µM. hit rate 83% among 4,400;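 active = inhibition above about 39% in either of two replicate wells at 20 µM, limit read from the data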;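 note: temperature-sensitive tim23-1 mutant grown at 25 °C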
# Hits are given with their value; i = inactive; ? = inconclusive; nt = not tested or not shown. Only some compounds are listed: those with a hit (about 4.7% of all), similar ones and a draw of the others.
SMILES,tim10-1 inh,EBI2 antag,PfHsp90 set2,TIM10 inh,SKKanGAS inh,tim23-1 inh,tim10-1 conf,TIM10 conf,tim23-1 confirm
C=C(C)C(Cc1c(OC)ccc(C(=O)/C=C/c2ccc(O)cc2)c1O)OO (configuration not stated),44,i,nt,46,nt,75,65,69,76
COC(=O)C1=C(c2ccc(F)cc2OCc2ccccc2)C[C@@H]2CC[C@H]1N2C(=O)N1CCCCC1,i,i,i,i,nt,i,nt,nt,nt
Brc1ccc2c(c1)-n1nncc1CN(CC1CCCCC1)C2,nt,i,nt,nt,nt,nt,nt,nt,nt
COC(=O)C(O)(c1ccc(NC(=S)NC(=O)c2ccccc2)cc1)C(F)(F)F (configuration not stated),41,i,nt,46,i,i,i,33,nt
O=C1c2ccccc2C(=O)N1Cc1nc2ccccc2c(=O)n1-c1cccnc1,i,i,i,i,i,i,nt,nt,nt
O=C1/C(=C\c2ccc(Cl)c(Cl)c2)N2CCC1CC2,42,i,i,i,i,52,i,nt,i
COC(=O)c1cc(C(O)(C(=O)OC)C(F)(F)F)c(/N=C/N(C)C)s1 (configuration not stated),i,i,i,i,i,i,nt,nt,nt
Cc1nc2c(=O)n(C)c(=O)nc-2n(C)n1,42,i,i,i,78,54,i,nt,63
CCOC(=O)C(O)(c1ccc(NC(=O)c2ccc(Cl)c(Cl)c2)cc1)C(F)(F)F (configuration not stated),43,i,i,i,i,57,34,nt,50
Cc1ccc(C[n+]2c(-c3ccc(C)cc3)cc(-c3ccc(C)cc3)cc2-c2ccc(C)cc2)cc1,50,i,?,58,106,56,43,50,60
COc1ccc(OC)c(N2C(=O)NC(=O)/C(=C/c3ccc([N+](=O)[O-])s3)C2=O)c1,72,i,105,89,i,i,70,35,nt
O=C1NC(=O)C(=Cc2ccc(-c3ccc(Cl)cc3)o2)C(=O)N1,45,i,i,i,i,54,i,nt,55
Clc1ccc(C(c2ccc(Cl)cc2)n2cc[n+](CC(OCc3ccc(Cl)cc3Cl)c3ccc(Cl)cc3Cl)c2)cc1 (configuration not stated),93,i,107,85,nt,88,90,i,77
O=C1NC(=O)C(C2CCOC2=O)N1 (configuration not stated),nt,i,nt,nt,nt,nt,nt,nt,nt
C=C1C(=O)O[C@H]2C[C@@H](C)[C@@H]3C=CC(=O)[C@@]3(C)C[C@H]12,48,nt,nt,46,i,i,47,51,nt
CN(C)c1ccc(C(=O)c2ccc(N(C)C)cc2)cc1,40,i,i,48,i,i,i,i,nt
CCOC(=O)C(O)(c1ccc(N(C)C(=O)c2ccc(Cl)c(Cl)c2)cc1)C(F)(F)F (configuration not stated),i,i,i,i,i,i,nt,nt,nt
O=[N+]([O-])c1cnc[nH]1,i,i,i,i,i,i,nt,nt,nt
COCCNC(=O)c1c(N)n(CCC(C)C)c2nc3ccccc3nc12,48,i,i,42,i,i,i,i,nt
COC(=O)C1=C(c2ccc(C(C)=O)cc2)C[C@@H]2CC[C@H]1N2C(=O)NCCCOC(C)C,i,i,i,i,nt,i,nt,nt,nt
CCn1nc(-c2ccccc2)nc2c(=O)n(C)c(=O)nc1-2,80,i,107,96,95,85,83,97,83
O=C1NCN(c2ccccc2)C12CCN(C(c1nnnn1C1CCCC1)C1CC1)CC2 (configuration not stated),nt,i,nt,nt,nt,nt,nt,nt,nt
CN1C(=O)C(Cc2nc3ccccc3c(=O)n2-c2ccccc2)c2ccccc21 (configuration not stated),43,i,i,52,i,i,37,39,nt
CC/C(=N\N1CCCCCC1)c1c(O)n(-c2ccc(C)cc2)c(=O)[nH]c1=O,i,i,i,i,i,i,nt,nt,nt
COCCCn1c(-c2ccc(OC)cc2)cc(C(=O)NC2CCCCCCC2)c1C,54,i,i,41,i,i,42,i,nt
SMILES,tim10-1 inh,EBI2 antag,PfHsp90 set2,TIM10 inh,SKKanGAS inh,tim23-1 inh,tim10-1 conf,TIM10 conf,tim23-1 confirm
CN1CC2CN(Cc3ccccc3)S(=O)(=O)C2C1 (configuration not stated),nt,i,nt,nt,nt,nt,nt,nt,nt
CC(C)[C@]12CC(=O)[C@H](C)[C@H]1C2,i,i,i,i,nt,i,nt,nt,nt
CC(C)(O)C(=O)Nc1ccc([N+](=O)[O-])c(C(F)(F)F)c1,i,i,i,i,nt,i,nt,nt,nt
O=C(OC1CC2CCC(N2)C1C(=O)O)c1ccccc1 (configuration not stated),i,i,nt,i,nt,i,nt,nt,nt
COc1ccc(-c2ccc3c(c2)CN(C(=O)NC2CCCCC2)Cc2cnnn2-3)cc1,nt,i,nt,nt,nt,nt,nt,nt,nt
COC(=O)C1=C(c2ccc(F)cc2OCc2ccccc2)C[C@@H]2CC[C@H]1N2C(=O)NC1Cc2ccccc2C1,i,i,i,i,nt,i,nt,nt,nt
O=C1C(=O)c2ccccc2-c2ccccc21,85,i,?,92,86,77,85,98,77
Oc1c(Br)c(Br)c(Br)c(Br)c1Br,52,i,i,49,nt,66,65,44,58
CCCC(C)C1(CC)C(=O)NC(=O)N=C1N (configuration not stated),i,i,nt,i,i,i,nt,nt,nt
O=C1C2CCCN2C(c2cccnc2)N1c1nccs1 (configuration not stated),i,i,i,i,i,i,nt,nt,nt
CCOC(=O)N1CCN(C(C)C(=O)c2c[nH]c3ccccc23)CC1 (configuration not stated),i,i,i,i,i,i,nt,nt,nt
Cc1ccc(/C=C2/C(=O)NC(=O)N(CC3CCCO3)C2=O)s1 (configuration not stated),i,i,i,i,i,i,nt,nt,nt
O=C1c2ccccc2C(=O)N1Cc1nc2ccccc2c(=O)n1-c1ccc(Br)cn1,59,i,i,57,i,69,55,59,58
CCCCNC(=O)c1c(N)n(CCCOC)c2nc3ccccc3nc12,i,i,nt,i,i,i,nt,nt,nt
Cc1ccc2cc(C=C(C#N)C#N)c(Cl)nc2c1,48,i,i,46,i,80,31,i,76
CCCNC(=O)N1[C@H]2CC[C@@H]1C(C(=O)OC)=C(c1c(C)noc1C)C2,i,i,i,i,nt,i,nt,nt,nt
COc1cc2c(cc1OC)CN(c1ccc([N+](=O)[O-])c(C(F)(F)F)c1)CC2,60,i,i,54,i,i,55,i,nt
Cc1cc([N+](=O)[O-])c2ccccc2[n+]1[O-],68,i,108,87,i,79,61,87,64
